Each structure is given as a SMILES string.

This assay in a line: hit retest on RPL19A-GFP reporter strain – cell-based, S. cerevisiae, flow cytometry, cherry picks, mother/daughter gates, confirmation (AID 2270). The settings on record: 3 h, measured here: mother cell gate, at 10 µM, stronger effect = lower value, 100 = same GFP as DMSO wells. A general note: Flow cytometry measures light scatter and fluorescence of single cells or particles in a stream.
For the compound `Cc1c(O)nc(SC2CC(=O)N(c3ccccc3)C2=O)[nH]c1=O` (stereo not given), the GFP response vs DMSO is 96.7%.
Compound `COC(=O)c1ccc(/C=N\NC(=O)c2ccc(C)cc2Cl)cc1` displayed a GFP response vs DMSO of 96.7%.
`Cc1cccc(CS(=O)(=O)c2ncc(Cl)c(C(=O)NCc3ccccc3)n2)c1` yielded a GFP response vs DMSO of 99.1%.
As for `Cc1ccc(S(=O)(=O)N2CCCC2C(=O)OCc2ccco2)cc1` (stereo not given), the figure is 103%; as for `Clc1ccc(N=c2ssnc2Cl)cc1`, 92.9%.
Regarding `O=C1c2ccccc2C(=O)C2OC12` (stereo not given), the GFP response vs DMSO stood at 88.1%.
Under `CCCc1[nH]nc2c1C(c1ccc(OC)cc1OC)C(C#N)=C(N)O2` (stereo not given) stands 99.8%; under `O=[N+]([O-])c1ncccc1OCc1ccc(-c2ccccc2)cc1`, 98.8%.
As for `C/C(=N/NS(=O)(=O)c1ccccc1)c1ccc(NC(=O)C(F)(F)F)cc1`, the figure is 103%.
As for `O=C1c2ccsc2SCCN1Cc1ccccc1`, the figure is 94.8%; as for `CCc1ccc(-c2csc(NC(=O)COC(=O)CCc3nc4ccccc4s3)n2)cc1`, 106%.
Take `COc1ccc(-c2nn(-c3ccccc3)cc2C(=O)NC(=S)NNC(=O)c2ccncc2)cc1`: the GFP response vs DMSO worked out at 98.3%.
In turn, `CCOC(=O)Cc1csc(NC(=O)CSc2nnc(-c3ccc(C)cc3)o2)n1` returned a GFP response vs DMSO of 101%.
Under `CCOC(=O)C1=C(Cc2ccc(Cl)cc2)C(=O)c2ccccc2C1=O` stands 98.1%.
As for `COC(=O)c1ccc(N2C(=O)CC(SCCN)C2=O)cc1` (stereo not given), the figure is 98.4%; as for `O=S1(=O)Nc2c(ccc3cccnc23)-c2ccccc21`, 103%.
As for `Cc1cccc2c1NC(=O)/C2=C\C(=O)c1cccs1`, the figure is 89.1%; as for `Nc1cccnc1S(=O)(=O)c1cccc(C(F)(F)F)c1`, 97.2%; as for `CC(Oc1ccc(Br)cc1)C(=O)Nc1nc(-c2ccccn2)cs1` (stereo not given), 105%.
For `O=C1Nc2ccccc2C(=O)C1(Cl)Cc1ccccc1` (stereo not given), the GFP response vs DMSO is 88.3%.
As for `Cc1ccc(C(c2cc(Cl)c3cccnc3c2O)N2CCN(C)CC2)cc1` (stereo not given), the figure is 67.7%; as for `Cc1ccc(C)c(NC(=O)c2ccccc2O)c1`, 97.8%; as for `CN(C)CCCNc1cc(C(C)(C)C)nc2c(-c3ccc(Cl)cc3)cnn12`, 94.2%.
As for `O=C(O)c1ccc(N/N=C/c2c(F)cccc2Cl)cc1`, the figure is 98.1%; as for `O=C(O)c1ccccc1C(=O)N1CCN(c2cccc(Cl)c2)CC1`, 98.1%; as for `O=C(COC(=O)CCc1nc2ccccc2s1)Nc1nc(-c2ccccc2)cs1`, 100%.
`O=[N+]([O-])c1cc(O)c2ncccc2c1` came in with a GFP response vs DMSO of 97.5%.
Consider `NC1=NC(=O)C(CC(=O)c2ccc(Cl)cc2)S1` (stereo not given), for which the GFP response vs DMSO turned out to be 99.8%.
As for `NC(=O)C1CCN(C(=S)NCCc2ccccc2)CC1`, the figure is 97.1%; as for `COc1ccc(-c2cc(C(F)(F)F)nc(S(C)(=O)=O)n2)cc1`, 96.1%.
`Oc1c(C(Nc2cccc(C(F)(F)F)c2)c2ccncc2)ccc2cccnc12` (stereo not given) displayed a GFP response vs DMSO of 102%.
`CC(=O)Nc1cccc(Oc2ccc(-c3noc(C)n3)cc2)c1`: the GFP response vs DMSO was determined as 96.3%.
`N#C/C(C(=O)Nc1ccc(Cl)cc1)=C(/S)Nc1ccccc1` had a GFP response vs DMSO of 99.3%.
Compound `COc1ccc(NC2=C(Cl)C(=O)N(CCc3ccccc3)C2=O)c(OC)c1` returned a GFP response vs DMSO of 97.2%.
Under `CCN=C(NCC)SC1CC(=O)N(c2cccc(OCC)c2)C1=O` (stereo not given) stands 98.4%; under `Cn1c(=O)[nH]c(=O)c2c1nc(N1CCCCC1)n2CCOc1ccccc1`, 100%.
With `CC(=O)Nc1ccc(NC(=O)c2nc(S(=O)(=O)Cc3ccccc3)ncc2Cl)cc1`, the GFP response vs DMSO worked out at 96.9%.
Under `COc1cc(CCN2C(=O)c3cccc4cccc(c34)C2=O)c(S(=O)(=O)NCCCO)cc1OC` stands 99.7%.
Under `CCOc1cc(C)c(S(=O)(=O)N2CCCC2)cc1C` stands 91.1%.
`CC1CCCCN1S(=O)(=O)c1ccc(C(=O)Nc2nnc(-c3ccccc3Cl)o2)cc1` (stereo not given): the GFP response vs DMSO was 98.4%.

For the origin of these results see PubChem BioAssay.
